The panel holds about 83,000 compounds, 20% with a hit somewhere; the sample as a whole holds those more often.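 48-hour exposure, single concentration, 96-well plates; percent growth endpoint where 0 means no net growth. Active: below 10.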 A number with no mark means an inactive call. Active and inactive are the calls of the source.

Test systems include SK-MEL-2 melanoma; EKVX NSCLC; SN12C renal; UO-31 renal; TK-10 renal; ACHN renal; A498 renal; CCRF-CEM leukemia; MOLT-4 leukemia; RPMI-8226 leukemia; OVCAR-8 ovarian; OVCAR-5 ovarian; OVCAR-4 ovarian; SK-OV-3 ovarian; OVCAR-3 ovarian; HS 578T breast; NCI/ADR-RES ovarian; CAKI-1 renal; SR leukemia; IGROV1 ovarian.
Holding throughout (assay): NCI-60 one-dose screen, 48 h (100 = growth as untreated, 0 = no growth, -100 = all killed)
Settings in all cases: 10 µM unless noted

Consider `Clc1ccc2nc(CI)c(CI)nc2c1`, for which the growth is 82.5% with SK-MEL-2 melanoma; 90.1% in the assay with EKVX NSCLC; 59.4% in the assay on SN12C renal; -31.8% (active) in the assay on UO-31 renal; 88.3% in the assay on TK-10 renal; 87.7% with ACHN renal. Moreover, the growth in the assay with A498 renal is 118%; in the assay with CCRF-CEM leukemia it was 4.15% (active); with MOLT-4 leukemia, -27.4% (active); with RPMI-8226 leukemia, -36.6% (active); in the assay on OVCAR-8 ovarian, 93%; in the assay with OVCAR-5 ovarian, 91%. The growth with OVCAR-4 ovarian was 100%; with SK-OV-3 ovarian, 98.8%; with OVCAR-3 ovarian it was 65.4%; with HS 578T breast it was 158%; in the assay on NCI/ADR-RES ovarian, 100%.
In the case of `O=C(Nc1ccc(Cl)cc1)Nc1ccccc1CNc1nc(Nc2ccc(OCCN3CCCC3)cc2)ncc1Cl`, the growth in the assay with SK-MEL-2 melanoma is 102%; in the assay on EKVX NSCLC, 33.7%; with SN12C renal, 93.2%; in the assay with UO-31 renal it was -6.76% (active); in the assay on TK-10 renal it was -51.5% (active); in the assay on CAKI-1 renal it was 5.67% (active). The growth with A498 renal was 75.6%; in the assay with CCRF-CEM leukemia, 4.29% (active); in the assay with MOLT-4 leukemia it was -13.4% (active); with SR leukemia, 1.33% (active); with RPMI-8226 leukemia it was -24.2% (active); in the assay on SK-OV-3 ovarian, 91.6%. For the same compound, the growth in the assay with IGROV1 ovarian was 15.8%; with OVCAR-3 ovarian it was -77.9% (active); with HS 578T breast it was 96.4%; with NCI/ADR-RES ovarian, -35.9% (active).
As for `COc1ccc2[nH]c(=O)c(CNc3ccc(Nc4nccc(-c5ccc(Cl)cc5)n4)cc3)cc2c1`, the growth in the assay on SK-MEL-2 melanoma is 87%; in the assay with EKVX NSCLC, 94%; with SN12C renal, 87.1%; in the assay on UO-31 renal it was 64%; with TK-10 renal, 102%; in the assay with CAKI-1 renal, 97.6%. Besides, the growth is 75.7% in the assay with CCRF-CEM leukemia; 48.4% in the assay with MOLT-4 leukemia; 54% in the assay with SR leukemia; 77.6% with RPMI-8226 leukemia; 103% in the assay on OVCAR-5 ovarian; 99.9% in the assay with OVCAR-4 ovarian. Further, the growth was 118% in the assay with SK-OV-3 ovarian; 89.1% in the assay with IGROV1 ovarian; 89.3% in the assay on OVCAR-3 ovarian; 101% with HS 578T breast; 92.5% in the assay with NCI/ADR-RES ovarian.
Consider `COc1cccc(/C=N\NC(=O)c2ccncc2)c1O`, for which the growth is 43.8% with SK-MEL-2 melanoma; 78.8% with EKVX NSCLC; 62.8% in the assay on SN12C renal; 29% in the assay with UO-31 renal; 41.1% in the assay with TK-10 renal; 31.2% in the assay on ACHN renal. For the same compound, the growth is 13.2% with CAKI-1 renal; 11% with CCRF-CEM leukemia; 13.9% in the assay with MOLT-4 leukemia; 21% in the assay on SR leukemia; 58.7% with OVCAR-8 ovarian; 67% with OVCAR-5 ovarian. Moreover, the growth in the assay on OVCAR-4 ovarian is 31.7%; in the assay with SK-OV-3 ovarian it was 56.8%; in the assay with IGROV1 ovarian it was 65.1%; in the assay on OVCAR-3 ovarian it was 13.6%; in the assay with NCI/ADR-RES ovarian it was 25.3%.
Regarding `CC1CN(CC(O)c2ccc(Br)cc2)CCO1` (stereo not given), the growth in the assay with SK-MEL-2 melanoma was 103%; with EKVX NSCLC, 120%; in the assay on SN12C renal it was 110%; with UO-31 renal, 85.4%; with TK-10 renal it was 110%; in the assay on ACHN renal it was 106%. The growth in the assay with CAKI-1 renal is 103%; in the assay on CCRF-CEM leukemia it was 102%; in the assay on MOLT-4 leukemia it was 97%; in the assay with SR leukemia, 92.3%; in the assay on OVCAR-8 ovarian it was 96.2%; in the assay on OVCAR-4 ovarian it was 116%. Moreover, the results for the growth in the assay with SK-OV-3 ovarian, with IGROV1 ovarian and with OVCAR-3 ovarian were 112%, 109% and 107%, respectively.
Regarding `O=C1NC(=O)/C(=C/c2ccc(Cl)cc2Cl)N1`, the growth with SK-MEL-2 melanoma is 103%; in the assay with EKVX NSCLC, 77.4%; in the assay on SN12C renal it was 107%; in the assay with UO-31 renal, 80.7%; with TK-10 renal, 110%; in the assay on ACHN renal it was 109%. In addition, the growth in the assay on CAKI-1 renal is 102%; in the assay with CCRF-CEM leukemia, 92.3%; in the assay on MOLT-4 leukemia, 94.5%; in the assay on SR leukemia it was 93%; with OVCAR-8 ovarian, 101%; in the assay on OVCAR-5 ovarian it was 106%. The growth is 97.4% with OVCAR-4 ovarian; 98.9% in the assay with SK-OV-3 ovarian; 106% with IGROV1 ovarian; 105% with OVCAR-3 ovarian; 106% with NCI/ADR-RES ovarian.
On to `NC(=O)NC1(C(=O)O)CCCC1`, for which the growth was 108% with SK-MEL-2 melanoma; 115% in the assay with EKVX NSCLC; 105% in the assay with SN12C renal; 101% in the assay on UO-31 renal; 108% in the assay with TK-10 renal; 105% in the assay with ACHN renal. Also, the growth in the assay with CAKI-1 renal is 99.9%; in the assay with CCRF-CEM leukemia, 98.6%; with MOLT-4 leukemia it was 98.2%; in the assay with SR leukemia it was 91.8%; in the assay on OVCAR-8 ovarian, 106%; in the assay on OVCAR-5 ovarian, 98.5%. In addition, the growth in the assay on OVCAR-4 ovarian was 118%; in the assay on SK-OV-3 ovarian, 109%; with IGROV1 ovarian, 119%; with OVCAR-3 ovarian, 115%; with NCI/ADR-RES ovarian, 111%.
As for `c1ccc(Nc2ccc(Nc3nc(-c4ccccc4)nc4ccccc34)cc2)cc1`, the growth in the assay on SK-MEL-2 melanoma is 83.1%; with EKVX NSCLC, 87.1%; in the assay on SN12C renal, 87.9%; in the assay on UO-31 renal it was 63.7%; with TK-10 renal it was 98.5%; in the assay on ACHN renal it was 81.3%. Moreover, the growth in the assay with CAKI-1 renal is 71.2%; in the assay with CCRF-CEM leukemia, 52.7%; in the assay with MOLT-4 leukemia it was 53%; in the assay with SR leukemia it was 52.1%; in the assay with RPMI-8226 leukemia, 48.9%; in the assay on OVCAR-8 ovarian, 76.3%. Also, the growth with OVCAR-4 ovarian is 94.1%; with SK-OV-3 ovarian, 107%; in the assay on IGROV1 ovarian, 96.7%; in the assay on OVCAR-3 ovarian, 101%; in the assay on HS 578T breast it was 92.9%; in the assay with NCI/ADR-RES ovarian, 79%.
Take `COC(=O)Nc1ccc2ccc3c(NC(=O)OC)ccc4ccc1c2c43` (tested in a mixture with another compound): the growth with SK-MEL-2 melanoma was 52.8%; in the assay with EKVX NSCLC it was 68.1%; in the assay on SN12C renal, 68.4%; in the assay with UO-31 renal, 42.1%; in the assay with TK-10 renal, 85.9%; with ACHN renal, 59%. In addition, the growth was 50.7% in the assay with CAKI-1 renal; 54.4% in the assay with CCRF-CEM leukemia; 35% in the assay with MOLT-4 leukemia; 24.1% in the assay with SR leukemia; 66.5% with OVCAR-8 ovarian; 76.2% in the assay with OVCAR-5 ovarian. The growth with OVCAR-4 ovarian is 87.9%; in the assay on SK-OV-3 ovarian, 72%; in the assay on OVCAR-3 ovarian, 70.5%; in the assay on NCI/ADR-RES ovarian it was 36.6%.

Source of the values: PubChem BioAssay (NCI).
